Records with an inconclusive call do not appear. Where a call stands in place of a potency, no number is given. Activity calls are given as the source filed them. The call rests on the fitted dose curve; in most records, active means well fitted inhibition curve with a large enough effect; inconclusive means small, poorly fitted or top-dose-only effect; inactive means flat fitted curve, though single readings scatter.

For 35 molecules, Potency results are on record in PubChem BioAssay (NCATS).
Potency means the concentration at half of the fitted maximal effect.

The experiment can be described thus: P-glycoprotein substrates identified in KB-8-5-11 adenocarcinoma cell line, qHTS therapeutic library screen (AID 1346987). Further: nearly all actives have a fitted effect of over 65% in size. The settings on record: KB-8-5-11 (P-gp overexpressing) viability, CellTiter-Glo, 72 h; series mostly up to 44.5 µM. In outline: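 KB-8-5-11: colchicine-selected sub-line of KB-3-1 over-expressing P-gp; assay medium lacked colchicine. 72 h drug exposure at 37 degree C, CellTiter-Glo.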
With `CC(NC(=O)CCc1nc2ccccc2c(=O)[nH]1)c1ccccc1` (stereo not given), the Potency entry was “inactive”. As for `C=C1OC2CC(C(=O)O)C=CC2NC1=O` (stereo not given), the entry is “inactive”. Take `O=C(O)CC1CCC(c2ccc(-c3ccc4nc(C(=O)NCc5ccc(OC(F)(F)F)cc5)cn4c3)cc2)CC1` (stereo not given): the Potency result was “inactive”. As for `CC1=CC(=O)C2(OC3OC(C)C(O)C(OC(=O)/C=C/c4ccccc4)C3O)C=COC(OC3OC(CO)C(O)C(O)C3O)C12` (stereo not given), the entry is “inactive”; as for `COc1cc2ncnc(Nc3ccc(O)cc3)c2cc1OC`, “inactive”; as for `CC(O)c1cc(C(=O)N[C@@H](C)Cn2ccc(-c3ccc(C#N)c(Cl)c3)n2)n[nH]1` (stereo not given in full), “inactive”. In the case of `c1cc(Nc2cc(C3CC3)[nH]n2)nc(Nc2ccc3nc[nH]c3c2)n1`, the Potency is 6510 nM (active). Turning to `Fc1ccc2nc(CCC#Cc3ccccn3)cn2c1`, the Potency entry was “inactive”.

For `C/C=C1\[C@H](O[C@@H]2O[C@H](CO)[C@@H](O)[C@H](O)[C@H]2O)OC=C(C(=O)OC)[C@H]1CC(=O)O`, the Potency entry was “inactive”. For `CN(C)c1ccc2c(c1)OC(N)=C(C#N)C2c1cccc(C(F)(F)F)c1` (stereo not given), the Potency was 326 nM (active). For `CN(C)CCn1cc(S(=O)(=O)c2cccc(F)c2)c2cccnc21`, the Potency entry was “inactive”. With `O=C1CSc2ccccc2N1Cc1cccc(C(F)(F)F)c1`, the Potency result is “inactive”. Turning to `CC(C)=CCC[C@](C)(O[C@@H]1O[C@H](CO)[C@@H](O)[C@H](O)[C@H]1O)[C@H]1CC[C@]2(C)[C@@H]1[C@H](O)CC1[C@@]3(C)CC[C@H](O)C(C)(C)C3[C@@H](O[C@@H]3O[C@H](CO)[C@@H](O)[C@H](O)[C@H]3O)C[C@]12C` (stereo not given in full), the Potency entry is “inactive”. On to `C[C@H](C/C=C/C(C)(C)O)[C@H]1CC[C@@]2(C)[C@@H]3[C@@H](O[C@@H]4O[C@H](CO)[C@@H](O)[C@H](O)[C@H]4O)C=C4C(CC[C@H](O)C4(C)C)[C@]3(C=O)CC[C@]12C` (stereo not given in full), for which the Potency result is “inactive”.

`C=C1C(=O)O[C@@H]2C/C(C)=C\C(=O)/C=C(\C)[C@@H](OC(=O)/C(C)=C\C)[C@H](O)[C@@H]12`: the Potency is 4040 nM (active). Take `O=C(NCc1ccc(F)cc1)C(=O)c1c[nH]c2ccccc12`: the Potency entry was “inactive”. As for `COc1c2ccoc2cc2oc(CO[C@@H]3O[C@H](CO)[C@@H](O)[C@H](O)[C@H]3O)cc(=O)c12`, the entry is “inactive”; as for `O=C(O)/C=C/c1ccc(-c2ccc(O)c(C34CC5CC(CC(C5)C3)C4)c2)cc1`, 580 nM (active); as for `COc1c(Nc2ncc(Cl)c(N[C@H]3[C@@H](C(N)=O)[C@@H]4C=C[C@H]3C4)n2)ccc2c1CC[C@@H](N1CCOCC1)CC2`, 8200 nM (active). Take `Cc1csc(NC(=O)c2ccc(COc3cccc(Cl)c3)o2)n1`: the Potency result is “inactive”. To `CC(C)[N+]1(C)C2CCC1CC(OC(=O)C(CO)c1ccccc1)C2` (stereo not given) belongs “inactive”; to `Cc1ccc(NC(=O)c2ccc(CN3CC[C@H](N(C)C)C3)c(C(F)(F)F)c2)cc1Nc1nccc(-c2cncnc2)n1`, “inactive”; to `CC[C@H](C)[C@H](NC(=O)[C@H]([C@@H](C)CC)N(C)C(C)=O)C(=O)N[C@H](C(=O)N[C@@H](CC(C)C)C(=O)[C@@]1(C)CO1)[C@@H](C)O`, 2590 nM (active). `O=C(NCc1ccc(S(=O)(=O)c2cc(F)cc(F)c2)cc1)c1ccc2nccn2c1`: the Potency was 18.4 nM (active). To `COC(=O)CC(O)C1OC(c2ccccc2)C(O)C1O` (stereo not given) belongs “inactive”.

Turning to `Cc1cc(O)c(-c2ccc([C@@H](C)CN(C)C)cc2)c2c1[nH]c(=O)c1sccc12`, the Potency was 82 nM (active). `CC(C)[C@@](C)(O)[C@@H]1CN(c2nc(-c3[nH]nc4ncccc34)c(F)cc2Cl)CCN1`: the Potency was 6510 nM (active). To `COc1ccc(CCO[C@@H]2CCCC[C@H]2N2CC[C@@H](O)C2)cc1OC` belongs “inactive”; to `COc1ccc(CNC(=O)c2sc3nc(C)cc(C)c3c2N)cc1`, “inactive”; to `N[C@@]1(C(=O)O)CC[C@H]2[C@H](C(=O)O)[C@H]21`, “inactive”.

In the case of `CC1CCC2(C(=O)O)CCC3(C)C(=CCC4C5(C)CCC(O)C(C)(CO)C5CCC43C)C2C1(C)O` (stereo not given), the Potency entry is “inactive”. In the case of `CC1=CC(=O)CC2C1(O)CCC(C)C21CC(c2ccoc2)OC1=O` (stereo not given), the Potency result is “inactive”. As for `C=CC1C(OC2OC(CO)C(O)C(O)C2O)OC=C2C(=O)N3C(C(=O)O)Cc4c([nH]c5ccccc45)C3CC21` (stereo not given), the entry is “inactive”; as for `CCC(=O)O[C@H]1C(C)(C)[C@H]([C@@H](O)C(=O)OC)[C@]2(C)C(=O)[C@@]1(O)[C@H]1O[C@]13C1CC(=O)O[C@@H](c4ccoc4)[C@]1(C)CCC32` (stereo not given in full), “inactive”. As for `CCNCc1nc2c(N)nc3ccccc3c2n1CC(C)(C)O`, the entry is “inactive”.
